# Most compounds without a hit are left out; they make up all but 22% or so of the library.
# CYP2C9 activ – human CYP2C9 activators, primary screen, biochemical, luminescence; Cytochrome P450 2C9 (Homo sapiens), P11712; recombinant CYP2C9, luciferin-H conversion; stronger effect = higher value; factor 1 = untreated enzyme, 0 = blocked; hit rate 1.4% among 96,000; activation factor at 5 µM; AID 1024, 2008;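 active = activation factor of 2 or more for CYP2C9 at a 5 µM dose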;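 also: 0 = sulfaphenazole-blocked wells and 1 = vehicle-only wells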
# CYP2C19 act – human CYP2C19 activators, primary screen, biochemical, luminescence | recombinant CYP2C19, luciferin-H EGE luminescence; stronger effect = higher value; 0 = fully inhibited enzyme, 1 = untreated enzyme | 96,000 tested, under 10 active | activation factor at 5 µM | Cytochrome P450 2C19 (Homo sapiens), P33261;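 active = activation factor of at least 2 at 5 µM in the primary screen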;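 also: 0 = wells with 2.5 mM tranylcypromine and 1 = vehicle-only wells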
# Target sequence (P33261 whole entry, looked up): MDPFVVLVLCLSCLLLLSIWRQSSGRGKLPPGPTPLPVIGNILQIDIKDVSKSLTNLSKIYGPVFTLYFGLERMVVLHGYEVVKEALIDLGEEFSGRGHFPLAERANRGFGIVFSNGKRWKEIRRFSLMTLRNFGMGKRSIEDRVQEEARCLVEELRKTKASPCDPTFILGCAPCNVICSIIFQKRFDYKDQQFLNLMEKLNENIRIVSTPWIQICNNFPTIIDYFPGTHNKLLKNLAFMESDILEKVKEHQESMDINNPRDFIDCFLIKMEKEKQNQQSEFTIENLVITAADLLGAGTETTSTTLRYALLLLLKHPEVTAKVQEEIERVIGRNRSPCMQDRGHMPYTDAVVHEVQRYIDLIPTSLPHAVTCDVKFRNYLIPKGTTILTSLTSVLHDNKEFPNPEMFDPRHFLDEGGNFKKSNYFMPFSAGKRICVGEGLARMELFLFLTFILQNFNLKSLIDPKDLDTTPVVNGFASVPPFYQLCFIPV
# CYP2C19 inhib – blockers of cytochrome P450 2C19 activity – biochemical, luminescence, ADME assay, primary screen; CYP2C19 Supersomes, luciferin-H EGE luminescence, 30 min; inhibition, % at 5 µM; hit rate 21% among 96,000;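 active = CYP2C19 inhibition above a set limit at 5 µM in the primary screen, cut at about 50% in these data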;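 also: plate controls were negative control wells for no effect and 2.5 mM tranylcypromine positive control for full effect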
# Measles CPE – compounds protecting cells from measles virus cytopathic effect, primary screen, measles RdRp inhibitor project, single point, MLSMR library, absorbance; protection (pct of control), % at 4 µM; AID 841, 2007; hit rate 1.5% among 140,000; Measles virus-infected cells, CPE protection; in the data active = protection mostly above about 24%, no sharp cut-off; inactive = mostly below about 26%
# CYP2C9 inhib – blockers of cytochrome P450 2C9 activity – biochemical, luminescence, ADME assay, primary screen; P11712; CYP2C9 Supersomes, luciferin-H conversion; inhibition, % at 5 µM; hit rate 20% among 96,000;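 active = blocking of liver enzyme CYP2C9 beyond about 50% at 5 µM, limit read from the data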
# Active calls of the source: *; . = not tested or not shown.
SMILES,CYP2C9 activ,CYP2C19 act,CYP2C19 inhib,Measles CPE,CYP2C9 inhib
O=C(Nc1cccc2ccccc12)c1ccc(Cn2cc(Cl)cn2)cc1,2.6*,0.9,15,5,-156
COC(=O)c1sc(NC(=O)CC(C)C)c(C(=O)OC)c1C,0.7,0.4,59*,11,26
CC1(C)CC(=O)C2=C(C1)NC(=O)CC2c1cc(F)ccc1F (stereo not drawn),1.2,1.2,-17,28,-24
CCN(CC)c1ccc2cc(C(N)=O)c(=O)oc2c1,.,.,.,6,.
COC(=O)C1=C(C(=O)OC)C(c2ccccc2O)c2sc(=O)[nH]c2S1 (stereo not drawn),.,.,.,4,.
Cc1cc(C(=O)CSc2ncccn2)c(C)n1-c1cccc(F)c1,.,.,.,8,.
c1csc(C(c2nnnn2C2CCCC2)N2CCCC3(CCCCC3)C2)c1 (stereo not drawn),0.4,0.9,14,8,56*
CCCc1nc2oc3c(NCc4ccccn4)ncnc3c2c2c1COC(C)(C)C2,0.5,0.7,30,6,52*
CCOC(=O)c1sc2cc([N+](=O)[O-])cc(SCC(=O)OC)c2c1N,0.1,0.4,60*,21,87*
O=C(NCC(c1cccnc1)N1CCN(c2ccccc2F)CC1)c1ccccc1 (stereo not drawn),0.7,0.5,52*,18,31
CCCc1cc(N2CCCC(C(=O)NCC)C2)n2ncnc2n1 (stereo not drawn),1,1,-1,0,4
Cc1cc(C)c(S(=O)(=O)N2CCCOC2CNC(=O)C(=O)NCCc2c[nH]c3ccccc23)c(C)c1 (stereo not drawn),.,.,.,3,.
O=C(OCC(F)(F)F)c1cccc(COc2ccc3ccccc3c2)c1,0.4,0.5,52*,10,56*
O=C(Oc1nsnc1N1CCOCC1)c1ccccc1,0.6,0.4,64*,15,37
COc1ccccc1N1CCN(C(=O)C2CCN(S(=O)(=O)c3ccc(Cl)cc3)CC2)CC1,0.8,0.8,20,5,21
Cc1cc(C(=O)Nc2cc(C)n(Cc3ccc(Cl)cc3)n2)no1,.,.,.,8,.
COC(=O)C1=C(C)NC(C)=C(C(=O)OC)C1c1cc2ccc(C)cc2[nH]c1=O,0.8,0.6,40,30,18
CN(C)c1cc(-c2ccccc2)nc(N)n1,0.9,0.7,32,5,14
O=C(NCC1CCCO1)c1onc(CSc2ccc(F)cc2)c1C(=O)O (stereo not drawn),0.9,0.9,15,4,14
COC(=O)c1cc2sccc2n1Cc1nc(-c2cccc(Cl)c2)oc1C,0.5,0.8,16,8,46
c1ccc2nc(N3CCOCC3)cnc2c1,1.1,1,0,5,-5
CC1=Nc2ccccc2/C1=C\c1nc(-c2ccc(F)cc2)oc1O,0.9,1.1,-8,1,8
CCCn1c(SCCc2ccccc2)nc2c1c(=O)[nH]c(=O)n2C,0.4,0.5,50*,23,59*
Cc1c(C(=O)OCC(=O)Nc2ccccc2OC(F)F)cccc1[N+](=O)[O-],.,.,.,5,.
O=C(NNc1cccc(Cl)n1)Nc1ccccc1,1,0.6,35,45,1
SMILES,CYP2C9 activ,CYP2C19 act,CYP2C19 inhib,Measles CPE,CYP2C9 inhib
CSc1nc(-c2ccco2)nn1C(=O)c1ccco1,1,1.1,-15,29,-3
CCOC(=O)c1c(C)[nH]c(C(=O)COC(=O)c2ccccn2)c1C,0.4,0.7,34,26,56*
Cc1ccccc1Cn1ccc(NC(=O)c2cc3nc(-c4ccco4)cc(C(F)(F)F)n3n2)n1,0.4,0.5,50*,3,58*
COC(=O)c1cc(Br)c(=O)n(CCC2=CCCCC2)c1,0.2,0,96*,2,85*
CN1CC2=Cc3ccccc3OC23Oc2ccccc2C=C3C1,0.4,0.5,54*,1,58*
O=C(/C=C/c1ccccc1)NC(NC(=S)Nc1ccc(C(=O)O)cc1)C(Cl)(Cl)Cl (stereo not drawn),.,.,.,45*,.
Cn1cc(CNC(=O)COc2ccc(Cl)cc2Cl)cn1,1,0.1,89*,5,2
CC(=O)N1CCc2cc(S(=O)(=O)NC(C(=O)Nc3ccc4c(c3)OCCO4)C(C)C)ccc21 (stereo not drawn),0.5,0.6,39,11,52*
CC(NC(=O)Cn1c(=O)oc2cc(S(=O)(=O)N3CCCC3)ccc21)c1ccccc1 (stereo not drawn),0.1,0.9,5,11,90*
Cc1ccn2c(NCc3ccc4c(c3)OCO4)c(-c3ccc(O)cc3)nc2c1,0.8,0.8,18,9,17
Cc1ccc(S(=O)(=O)Cc2ccc(C(=O)N3CCN(c4ccccn4)CC3)o2)cc1,0.3,0.9,11,2,70*
COc1cc(C)c(Br)cc1S(=O)(=O)N1CCOCC1,.,.,.,15,.
COc1ccc2c(c1)S/C(=C\C(=O)c1ccncc1)N2C,0.4,0.3,73*,4,62*
CCOC(=O)c1cccc(S(=O)(=O)N(CCO)Cc2cc3cc(OC)c(OC)cc3[nH]c2=O)c1,1,1,3,8,2
COc1ccc(-c2nnn(CC(=O)N(Cc3cccs3)C(C)C(=O)NCCC(C)C)n2)cc1OC (stereo not drawn),0.7,0.7,34,4,31
Cc1ccc(-c2nnc(SCC(=O)N3CCOCC3)nc2-c2ccc(C)cc2)cc1,0.7,0.9,14,3,33
CCCCCN(C(=O)COC(=O)c1ccc(Br)o1)c1c(N)n(CCCC)c(=O)[nH]c1=O,0.9,1,-1,19,7
c1ccc(C2=NNC(=NC3CC3)SC2)cc1,0.5,0.2,84*,14,54*
CCNc1nc2c(c(=O)n(Cc3ccccc3)c(=O)n2C)n1Cc1ccccc1,0.1,0.2,84*,23,90*
CC1CC1C(=O)OCc1cc(=O)n2cc(Br)ccc2n1 (stereo not drawn),0.6,0.4,63*,3,36
COc1ccc(OC)c(N(CC(=O)N2CCCCC2)S(=O)(=O)c2ccc(OC)c(OC)c2)c1,.,.,.,12,.
Cc1n[nH]c(C)c1S(=O)(=O)N(CC(=O)Nc1ccc2c(c1)OCCO2)c1ccc(C(C)C)cc1,0.3,0.6,44,16,68*
C=CCc1c(C)nn(CC(=O)O)c1-c1ccccc1,1,1,-5,4,0
CCCCOc1ncnc2c1[nH]c1ccccc12,0.8,0.6,40,3,24
Cc1cc(C(=O)N/N=C/c2cccn2C)no1,.,.,.,43*,.
CCCCCC(=O)Nc1nc(C)c(-c2csc(Nc3cc(OC)ccc3OC)n2)s1,0.4,0.8,19,2,55*
CCN(CC)S(=O)(=O)c1csc(C(=O)OCC(=O)c2ccccc2)c1,.,.,.,7,.
CN(CCc1ccccn1)C(=O)CN(C)S(=O)(=O)c1ccc2c(c1)c(=O)n(C)c(=O)n2C,0.7,1.1,-13,2,25
O=C1NCCN1Cc1ccccc1F,.,.,.,40*,.
CCOc1ccc(S(=O)(=O)N2CCN(C)CC2)c(C)c1C,1.3,0.7,28,7,-28
